# From PubChem BioAssay
# Calls of active or inactive are those of the source.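 Rule for the calls, unless noted: active = visual image review flags a hit and inhibition of aggregation exceeds 20%; inconclusive = visual hit but inhibition at or below 20%; inactive = no hit on visual image review.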
# Assays:
# [1] = inhibitors of TNFa-induced NFkB p65 translocation, primary screen, imaging, HUVEC, MLSMR starter and 10KST1 sets (AID 438;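 active = inhibition above 20% together with a positive visual image hit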;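 note: compound added about 3h40 before a 20 min TNFalpha stimulation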;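 for inhibition: signal is the nuclear over cytoplasmic p65 intensity ratio per well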); settings: HUVEC TNFa-induced p65 nuclear translocation; cell count: measured here: nuclei count (cytotoxicity indicator), at 2.08 µM unless noted; inhibition: at 2 µM, stronger effect = higher value unless noted
# [2] = inhibitors of mutant huntingtin aggregation, primary screen, imaging, exon1htt(103Q)mCFP cells, high-content imaging (AID 483); settings: exon1htt(103Q)mCFP cell line, aggregate imaging, at 2 µM; inhibition of aggregation: stronger effect = higher value; nuclei count: measured here: cell count, toxicity;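 note: compound exposure lasted 3 days before fixation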;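 for nuclei count: percent of the per-plate median nuclei count of sample wells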
# [3] = inhibitors of E-selectin induction by TNFa, primary screen, imaging, HUVEC, immunofluorescence, MLSMR starter and 10KST1 sets (AID 487;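 active = visually confirmed hit in the image check and inhibition above 20%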;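 for inhibition: signal is fraction of cell area covered by stained E-selectin grains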;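 for nuclei count: 100% = median nuclei count of all wells on the same plate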); settings: HUVEC TNFalpha-induced E-selectin immunofluorescence imaging, at 2 µM; inhibition: stronger effect = higher value; nuclei count: measured here: cell number, toxicity
# [4] = biological target: Voltage-gated potassium channel subunit beta-2 (Rattus norvegicus) (UniProt P62483); test: KvBeta enzyme negative modulators, primary screen, biochemical, NADPH fluorescence (AID 622;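 active = fluorescence slope higher than the sample average by over 3 SD, cut at about -0.22 in these data, passing the limit was not always enough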;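 note: slope of raw intensity against log time taken from 70 to 1610 s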); settings: recombinant KvBeta, 4-cyanobenzaldehyde reduction, at 10 µM, stronger effect = higher value
# [5] = biological target: Voltage-gated potassium channel subunit beta-2 (Rattus norvegicus) (UniProt P62483); test: KvBeta positive modulators, primary screen, biochemical, NADPH fluorescence (AID 623;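 active = NADPH fluorescence slope more negative than the mean of all samples by about 3 SD, 99.7% confidence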;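 note: fluorescence intensity change per second fitted from 20 to 320 s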); settings: Recombinant KvBeta, NADPH fluorescence decrease slope, 10 min; at 10 µM; stronger effect = lower value
# [6] = biological target: Muscarinic acetylcholine receptor M4 (Homo sapiens) (UniProt P08173); test: compounds altering M4/GIRK thallium flux, either direction, primary screen, M4 allosteric agonist project, cell-based, HEK293 M4/GIRK, BTC-AM (AID 625;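 active = fluorescence slope after compound addition differing from the mean of all tested samples at 99.7% confidence, mostly higher but some lower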;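 note: thallium influx through GIRK channels coupled to M4 in HEK293 cells with BTC-AM dye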); settings: at 10 µM, actives lie on both sides
# [7] = inhibitors of Sendai virus-induced IRF3 signaling, primary screen, TLR/RLR signaling modifier project, cell-based, Sendai virus stimulus, luciferase, 10K MLSCN set (AID 602276;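 active = inhibition at or above 50% at 10 µM; inactive = inhibition below 50%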;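 note: firefly luciferase from ISG56 promoter only with Renilla not read in this screen; 0% = Sendai virus plus DMSO and 100% = medium plus DMSO without virus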); settings: HEK293 RL24 IRF3 luciferase reporter, at 10 µM, stronger effect = higher value
# [8] = inhibitors of poly I:C-induced TLR3 signaling, primary screen, cell-based, poly I:C stimulus, luciferase, 10K MLSCN set (AID 602277;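 active = inhibition of the reporter signal at or above 50%; inactive = inhibition below 50%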); settings: HEK293-TLR3 RL24 IRF3 luciferase reporter, at 10 µM, stronger effect = higher value
# [9] = inhibitors of Chlamydomonas gravitaxis, primary screen, whole organism, Chlamydomonas reinhardtii, WT vs cilia-less mutant, absorbance, 96-well (AID 463189;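 active = inhibition at or above 50% relative to wild type and mutant plate controls; inactive = inhibition below 50%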;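 note: 0% = wild type cc124 cells in DMSO and 100% = ciliumless bld1 mutant cells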); settings: OD600 absorbance, 2 days, at 10 µM, stronger effect = higher value
# Chain of Muscarinic acetylcholine receptor M4 (Homo sapiens) (P08173 whole entry, looked up): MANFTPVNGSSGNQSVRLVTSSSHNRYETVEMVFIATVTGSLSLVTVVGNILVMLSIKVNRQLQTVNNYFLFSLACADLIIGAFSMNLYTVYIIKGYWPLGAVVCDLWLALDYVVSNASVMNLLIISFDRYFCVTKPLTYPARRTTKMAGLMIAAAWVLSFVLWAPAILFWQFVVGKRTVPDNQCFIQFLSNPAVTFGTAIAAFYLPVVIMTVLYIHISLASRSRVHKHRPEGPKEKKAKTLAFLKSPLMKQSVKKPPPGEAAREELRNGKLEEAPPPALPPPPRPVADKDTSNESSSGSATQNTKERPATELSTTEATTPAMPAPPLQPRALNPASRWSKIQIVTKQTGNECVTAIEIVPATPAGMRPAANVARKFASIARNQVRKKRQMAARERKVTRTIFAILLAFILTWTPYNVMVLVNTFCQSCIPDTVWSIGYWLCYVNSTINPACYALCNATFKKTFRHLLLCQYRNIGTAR
# Chain of Voltage-gated potassium channel subunit beta-2 (Rattus norvegicus) (P62483 whole entry, looked up): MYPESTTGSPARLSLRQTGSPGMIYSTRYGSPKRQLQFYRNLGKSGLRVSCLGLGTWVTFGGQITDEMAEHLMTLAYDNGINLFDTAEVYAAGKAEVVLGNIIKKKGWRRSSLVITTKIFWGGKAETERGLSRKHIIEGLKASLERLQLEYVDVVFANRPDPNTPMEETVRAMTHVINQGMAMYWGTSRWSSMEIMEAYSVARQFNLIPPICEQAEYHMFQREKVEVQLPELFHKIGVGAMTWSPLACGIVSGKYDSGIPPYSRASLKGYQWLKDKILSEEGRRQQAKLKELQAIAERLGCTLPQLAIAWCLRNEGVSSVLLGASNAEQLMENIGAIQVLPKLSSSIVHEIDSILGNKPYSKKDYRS
SMILES,cell count [1],inhibition [1],inhibition of aggregation [2],nuclei count [2],inhibition [3],nuclei count [3],fluorescence slope [4],NADPH fluorescence slope [5],fluorescence slope [6],inhibition [7],inhibition [8],inhibition [9]
O=C(CN1CCN(Cc2cccc(Cl)c2)C1=O)N1CCC2(CC1)OCCO2,363,1.1% (inactive),19.2% (inactive),73.9%,26.2% (inactive),111%,-0.578 (inactive),-1.5e-05 (inactive),0.00798 (inactive),4.07% (inactive),14% (inactive),–
COc1ccccc1OCCCn1cc(C(=O)c2ccco2)c2ccccc21,596,-2.5% (inactive),-12.2% (inactive),101%,-29.4% (inactive),111%,-0.309 (inactive),-2.9e-06 (inactive),0.00746 (inactive),-22.2% (inactive),-81.2% (inactive),–
Oc1ccc(C2NCc3ccccc3-n3cccc32)cc1Cl (stereo unspecified),668,-13.6% (inactive),35.1% (inactive),127%,-48.5% (inactive),110%,-0.46 (inactive),-3.3e-05 (inactive),0.00669 (inactive),4.87% (inactive),23.9% (inactive),–
Cc1ccc(S(=O)(=O)Cc2ccc(C(=O)N3CCC4(CC3)OCCO4)o2)cc1,602,-6.9% (inactive),16.1% (inactive),113%,-17.6% (inactive),102%,-0.432 (inactive),-0.000506 (inactive),0.00517 (inactive),-7.38% (inactive),-9.45% (inactive),–
O=C1C2CCCN2C(c2ccc(Cl)c(Cl)c2)N1c1ccccn1 (stereo unspecified),499,-2.1% (inactive),0.2% (inactive),98.4%,17.4% (inactive),101%,-0.552 (inactive),-4e-05 (inactive),0.00578 (inactive),17.8% (inactive),12.7% (inactive),–
O=C(CN1C(=O)CN=C(c2ccccc2)c2ccccc21)NCc1ccco1,519,-2.9% (inactive),-13.4% (inactive),99.4%,-66.7% (inactive),142%,-0.571 (inactive),-6.4e-05 (inactive),0.00595 (inactive),-12.7% (inactive),-12.1% (inactive),–
O=C(Cc1ccccc1)OC(COCc1ccccc1)CN1CCOCC1 (stereo unspecified),314,-7.8% (inactive),-19.1% (inactive),77.8%,-56.9% (inactive),117%,-0.37 (inactive),2.9e-05 (inactive),0.00718 (inactive),2.92% (inactive),10.1% (inactive),–
COC(=O)c1ccccc1-n1c(C)nc2ccccc2c1=O,328,-4.4% (inactive),-24.8% (inactive),103%,-140% (inactive),115%,-0.605 (inactive),4.4e-06 (inactive),0.00587 (inactive),-2.94% (inactive),-2.38% (inactive),–
O=C(c1ccc2nc3ccc(Cl)cc3c(=O)n2c1)N1CCC2(CC1)OCCO2,758,-20.4% (inactive),8% (inactive),110%,-56.7% (inactive),125%,-0.0098 (inactive),1.1e-05 (inactive),0.00414 (inactive),-8.72% (inactive),-12% (inactive),–
O=C(C1CCCN(S(=O)(=O)c2cccc3nsnc23)C1)N1CCC2(CC1)OCCO2 (stereo unspecified),815,-0.7% (inactive),10.6% (inactive),96.6%,-154% (inactive),125%,-0.322 (inactive),-2.9e-05 (inactive),0.00517 (inactive),16.9% (inactive),1.28% (inactive),–
O=c1[nH]oc2c1CCNC2,–,–,–,–,–,–,–,–,–,–,–,1.51% (inactive)
